Screening data as filed in PubChem BioAssay.
GLP1R cytotox: qHTS of GLP-1 Receptor Inverse Agonists: Cytotox Screen; AID 624418, 2012; HEK293 cAMP-luciferase reporter cells, luminescence, 24 h; Potency, µM (doses to about 38.3 µM), without a hit: at the highest dose activity change, negative = inhibition, most hits filed as inhibitors; 0.13% of 410,000 active;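 further: loss of luciferase light is scored as toxicity; on the % scale 0 is the no-effect control and ±100 the full control effect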
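Luminescence readout: signal drop marks cytotoxicity. Plated cells grew 12 h at 37 °C, 5% CO2, received 23 nL compound for 24 h, then got luciferase reagent, read after 12 min at RT.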
ClpP mod: qHTS Assay for Activators of ClpP; ATP-dependent Clp protease proteolytic subunit (Bacillus subtilis (strain 168)), P80244; purified B. subtilis ClpP, FRET peptide cleavage, 20 min; Potency, µM (top dose mostly 57.5 µM), for inactives: top-dose activity change, negative = active; 1.9% of 340,000 active; AID 651965, 2013; active means well fitted falling curve with a large enough effect; inconclusive means small, poorly fitted or top-dose-only effect; inactive means no such curve, though single readings can be large or run the other way; further: the source files actives as falling curves though it sought activators and does not explain the sign; nearly all actives have a fitted effect of over 65% in size
Target sequence (P80244 whole entry, looked up): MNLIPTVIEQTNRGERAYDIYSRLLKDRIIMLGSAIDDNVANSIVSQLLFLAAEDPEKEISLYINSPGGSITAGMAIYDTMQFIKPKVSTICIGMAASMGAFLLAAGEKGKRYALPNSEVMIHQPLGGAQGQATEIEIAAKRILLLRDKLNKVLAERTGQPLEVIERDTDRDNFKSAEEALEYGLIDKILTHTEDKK
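Purified B. subtilis ClpP, 10 microg/mL final in Tris/HCl pH8 with KCl, BSA, glycerol and Tween-20, cleaved an Abz/nitrotyrosine-quenched decapeptide. Fluorescence (ex 320, em 430) was read at 0 and 20 min at room temperature. Delta was normalized to 5.8 microM ADEP and DMSO/no-enzyme controls.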
GLP-1R inv ag: qHTS of GLP-1 Receptor Inverse Agonists (Inhibition Mode) | HEK293 GLP-1R CRE-luciferase, luminescence, 24 h; GLP-1R form is constitutively active | Potency, µM (doses to about 38.3 µM), without a hit: top-dose activity change, negative = inhibition, actives largely listed as inhibitors | 1.6% of 410,000 active; further: on the % scale 0 is the no-effect control and ±100 the full control effect; nearly all actives have a fitted effect of over 55% in size
Target sequence (P43220 whole entry, looked up): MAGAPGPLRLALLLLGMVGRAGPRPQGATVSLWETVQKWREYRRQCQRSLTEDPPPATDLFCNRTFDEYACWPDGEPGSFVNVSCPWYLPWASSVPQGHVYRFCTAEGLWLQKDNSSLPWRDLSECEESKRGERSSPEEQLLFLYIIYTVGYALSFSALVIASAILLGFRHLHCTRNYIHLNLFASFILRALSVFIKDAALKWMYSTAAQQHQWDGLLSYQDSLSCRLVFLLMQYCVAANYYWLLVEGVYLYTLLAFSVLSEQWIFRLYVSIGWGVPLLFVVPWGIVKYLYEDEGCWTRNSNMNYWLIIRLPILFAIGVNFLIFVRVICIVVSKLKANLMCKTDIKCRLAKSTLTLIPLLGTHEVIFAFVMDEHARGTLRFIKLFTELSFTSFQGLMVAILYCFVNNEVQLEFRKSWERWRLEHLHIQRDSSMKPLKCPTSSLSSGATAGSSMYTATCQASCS
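Stable HEK293 clone (constitutively active GLP-1R + cAMP-response luciferase); 200 cells/uL plated, 12 h pre-culture, compound 24 hr, 37 deg C/5% CO2; detection reagent 12 min RT; luminescence.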
GLP-1R agonist: qHTS of GLP-1 Receptor Agonists; Glucagon-like peptide 1 receptor (Homo sapiens), P43220; HEK293 GLP-1R CRE-luciferase, luminescence, 4-6 h; cells express a hypersensitive GLP-1R form; Potency, µM (series often up to 45.6 µM), for the others: at the highest dose activation, usual class: activators; 0.007% of 380,000 active; further: % of control where 0% means no effect
* marks the source's active call; other numbers are inactive results; ? = inconclusive; . = no result given; [ ] = remark or other dose. This is a sample that favours compounds with a hit; in the whole collection about 3.2% have one here. Unless noted, the call rests on the fitted dose curve; in most records, active means well fitted curve in the direction sought with a large enough effect; inconclusive means small, poorly fitted or top-dose-only effect, or another doubt; inactive means no such curve, though single readings can be large; an effect the other way counts as inactive or inconclusive. Potency means the concentration at half of the fitted maximal effect.

SMILES	GLP1R cytotox	ClpP mod	GLP-1R inv ag	GLP-1R agonist
O=C(C[n+]1ccccc1Br)c1ccc(Cl)cc1	.	0%	.	.
COc1ccc(C(=O)NCc2ccc3c(c2)CCN3C(=O)c2ccccc2)cc1	1%	-6%	3%	.
CCCOc1ccc(CNC(=O)c2cc3oc4ccccc4c3n2C)cc1	-26%	4%	?	.
Cc1cccc(-c2nnc(NC(=O)c3cccs3)s2)c1	?	3%	22%	-4%
Cc1ccc(NC(=O)C(Cc2c[nH]c3ccccc23)NC(=O)OCC(C)C)cc1 (centres undefined)	-5%	-3%	?	.
C=C1C=C(C(F)F)n2ncc(C(=O)Nc3cccc(CC)c3)c2N1	.	2%	.	.
CC1(C)SC2C(NC(=O)C(c3ccccc3)S(=O)(=O)O)C(=O)N2C1C(=O)O (centres undefined)	.	.	.	-2%
CCN(C(=O)CCS(=O)(=O)c1cc2[nH]c(=O)c(=O)[nH]c2cc1C)c1ccccc1	6%	32µM*	4%	.
CCCNC(=O)CN1C(=O)c2c(c3ccccc3n2C)C1c1ccc(OC)cc1 (centres undefined)	1%	28µM*	-3%	.
Fc1ccc(Sc2cc(Cl)c(-c3ccccc3)nn2)cc1	-8%	28µM*	?	19%
CC(C)CC1NC(=O)N(CC(=O)Nc2ccc(OC(F)F)cc2)C1=O (centres undefined)	0%	-2%	-17%	1%
COc1cc(/C=C2\SC(=S)N(C(Cc3ccccc3)C(=O)O)C2=O)ccc1O (centres undefined)	10µM*	1%	-4%	-4%
Cc1cc2oc(=O)c(CC(=O)NCCc3ccccc3)c(C)c2c2occ(C(C)(C)C)c12	-2%	5%	10µM*	.
S=C1NC2=C(CCC/C2=C\c2ccc(Cl)cc2)C(c2ccc(Cl)cc2)N1 (centres undefined)	-26%	0%	7.9µM*	-1%
CC(=O)c1ccc(-c2cc([C@H]3[C@H]4C=CC[C@@H](C)[C@@H]4C(=O)N3Cc3ccccc3)ccc2F)cc1	-6%	-3%	11µM*	3%
Cc1cnc2c(C)ccc(C)c2c1/C=C/c1ccc(N(C)C)cc1	.	-3%	.	.
O=[N+]([O-])c1ccc(/C=N/Nc2ncccc2[N+](=O)[O-])s1	1.1µM*	.	?	0%
CNC(=O)Cn1c(C)cc(=O)c2cccc(OC)c21	3%	2%	14%	5%
Cc1ccc(-n2nc3c(=O)n(CCCC(=O)NCc4cccc(Cl)c4)nc(C)c3c2C)cc1	5%	-5%	11µM*	9%
COCC(=O)Nc1nc2n(n1)C(c1ccccc1)CC(c1ccc(OC)cc1)N2 (centres undefined)	462%	25µM*	58%	2%
CCc1ccccc1NC(=O)NC1CCCCC1	-2%	3.2µM*	-10%	3%
Cc1cccc(NC(=S)NC2CCCC2)n1	?	2%	4.5µM*	9%
C/C(=N\NC(=S)NC1CCCCC1)c1c(F)cccc1F	?	.	4µM*	18%
COc1ccc(-c2cn3c(n2)sc2cc(C(=O)NC4CCCCC4)ccc23)cc1	3%	?	-13%	.
CC(=O)Nc1ccccc1OCC(=O)NCCc1ccc(Cl)cc1Cl	2%	32µM*	-11%	0%
SMILES	GLP1R cytotox	ClpP mod	GLP-1R inv ag	GLP-1R agonist
Cc1cccc(S(=O)(=O)c2c(N)n(/N=C/c3cccnc3)c3nc4ccccc4nc23)c1	-17%	0%	2%	0%
COc1ccc(OC(C)C(=O)NCc2nc(-c3cccc(C)c3)no2)cc1 (centres undefined)	-12%	0%	?	.
CC(NC(=O)c1ccco1)C1COc2ccccc2O1 (centres undefined)	15%	-4%	-15%	-22%
Cc1ccc(-c2cn(-c3cccc(Cl)c3)c(S(=O)(=O)CC(=O)Nc3cccc(C)c3)n2)cc1	-30%	-1%	8.9µM*	.
C(=C\c1ccnc2ccccc12)/c1ccc(N(Cc2ccccc2)Cc2ccccc2)cc1	.	0%	.	.
Cc1cccc(SC2CCN(Cc3nc(CC4CC4)no3)CC2)c1	7%[0.307 µM]	1%	-5%[0.307 µM]	0%
Cc1cc(F)ccc1S(=O)(=O)Nc1ccccc1C(=O)NCc1ccccn1	-2%	.	?	0%
O=C(NCCc1ccccc1)c1c(O)c2ccccc2[nH]c1=O	-7%	.	-2%	-7%
CCOc1ccc2nc(N3CCCC(C(=O)NCCc4ccc(OCC)c(OCC)c4)C3)sc2c1 (centres undefined)	1%	2%	0%	.
COc1ccc(NC(=O)N2c3ccc(OC)cc3C(C)=CC2(C)C)cc1	16%	4%	29%	-4%
Cc1ccc(-c2onc(C)c2C)cc1S(=O)(=O)N1CCN(c2ccccc2F)CC1	-2%	-1%	4%	.
Cc1ccc(NC(=O)CNC(c2ccccc2)c2ccccc2)c(F)c1	-27%	0%	11µM*	8%
Cc1ccc(NNC(=O)c2c(C)noc2C)cc1Cl	-27%	3%	?	-3%
CC1(C)CC(=O)c2cc(C(=O)NC3CCSC3=O)c(=O)n(-c3ccccc3)c2C1 (centres undefined)	8%	25µM*	-20%	1%
Cc1nnc2c3ccccc3nc(Nc3ccccc3C(=O)O)n12	6%	16µM*	3%	.
Fc1cccc(/C=C2\CCCC3=C2NC(=S)NC3c2cccc(F)c2)c1 (centres undefined)	-32%	1%	10µM*	-5%
COc1ccc(-c2cc(C(F)F)n3ncc(C(=O)N4CCN(C)CC4)c3n2)cc1	15%	25µM*	-24%	5%
CN(C)C(CNC(=O)c1ccco1)c1cccs1 (centres undefined)	4%	11µM*	3%	3%
CCCCc1cc(=O)oc2cc(C)cc(OC(C)C(=O)O)c12 (centres undefined)	5%	16µM*	8%	-14%
COC(=O)c1cc2sc(C)cc2n1Cc1ccc(F)cc1Cl	4%	?	-4%	.
Cn1cc(C(=O)N2CCN(C(=O)c3ccco3)CC2)c2c3ccccc3n(C)c2c1=O	?	14µM*	-5%	7%
Cc1nc(Nc2ccncc2)c2oc3ccccc3c2n1	?	14µM*	-12%	-19%
CC(Sc1nnc(CN2CCCC2)n1Cc1ccccc1)C(=O)Nc1ccccc1 (centres undefined)	4%	0%	7.9µM*	11%
CC(C)c1ccc(NC(=O)CSc2ncc3c(n2)-c2ccccc2N(C)S3(=O)=O)cc1	-13%	4%	-13%	.
COC(=O)c1ccc2nc(Nc3nc4ccc(F)cc4s3)sc2c1	58%	18µM*	-82%	-16%
CCCCNC(=O)[C@@H]1CSC2c3ccccc3C(=O)N21 (some centres undefined)	18%	.	4%	15%
Cc1cccc(NC(=O)c2cc(S(=O)(=O)c3ccccc3)ccc2Cl)c1	-10%	-2%	8.9µM*	-20%
